Measured values reported in the supplement of paper PMC10849652.
Targets with a hit are over-represented here; the source holds about 7,900 in all. About 0.6% of all pairs of compound and target were hits.

Compound: c1cn2cc(-c3ccc4cn[nH]c4c3)nc(Nc3ccc(N4CCOCC4)cc3)c2n1 [entospletinib]
Assay: log2 fold change, soluble protein after heating vs DMSO (PISA); higher = thermal stabilisation; K562 cells, 10 uM, 30 min; active = over 0.2 and 3.5 SD of the protein, either way, in both replicates (recomputed)
In short: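 Thermal stability values are relative to control samples and come from duplicates. They are expressed as log2 fold changes. For measurement, K562 cells (2×10^6 cells/mL) received 10 μM compound for 30 min, and aliquots were heated for 3 min over 48°C-58°C, pooled, and extracted at 4°C in PBS with 0.5% NP-40. Soluble protein, the supernatant after 21,000xg for 90 min, was quantified by TMTpro 16plex LC-MS/MS with equalised channel sums.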

UniProt Q13257, sequence (Q13257 whole entry, looked up): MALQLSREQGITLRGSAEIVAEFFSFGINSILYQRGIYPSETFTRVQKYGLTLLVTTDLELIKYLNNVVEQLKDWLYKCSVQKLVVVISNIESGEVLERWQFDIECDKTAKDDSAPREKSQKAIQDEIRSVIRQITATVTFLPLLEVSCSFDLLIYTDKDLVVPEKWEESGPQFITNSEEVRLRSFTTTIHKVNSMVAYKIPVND
UniProt Q9Y496, sequence (Q9Y496 whole entry, looked up): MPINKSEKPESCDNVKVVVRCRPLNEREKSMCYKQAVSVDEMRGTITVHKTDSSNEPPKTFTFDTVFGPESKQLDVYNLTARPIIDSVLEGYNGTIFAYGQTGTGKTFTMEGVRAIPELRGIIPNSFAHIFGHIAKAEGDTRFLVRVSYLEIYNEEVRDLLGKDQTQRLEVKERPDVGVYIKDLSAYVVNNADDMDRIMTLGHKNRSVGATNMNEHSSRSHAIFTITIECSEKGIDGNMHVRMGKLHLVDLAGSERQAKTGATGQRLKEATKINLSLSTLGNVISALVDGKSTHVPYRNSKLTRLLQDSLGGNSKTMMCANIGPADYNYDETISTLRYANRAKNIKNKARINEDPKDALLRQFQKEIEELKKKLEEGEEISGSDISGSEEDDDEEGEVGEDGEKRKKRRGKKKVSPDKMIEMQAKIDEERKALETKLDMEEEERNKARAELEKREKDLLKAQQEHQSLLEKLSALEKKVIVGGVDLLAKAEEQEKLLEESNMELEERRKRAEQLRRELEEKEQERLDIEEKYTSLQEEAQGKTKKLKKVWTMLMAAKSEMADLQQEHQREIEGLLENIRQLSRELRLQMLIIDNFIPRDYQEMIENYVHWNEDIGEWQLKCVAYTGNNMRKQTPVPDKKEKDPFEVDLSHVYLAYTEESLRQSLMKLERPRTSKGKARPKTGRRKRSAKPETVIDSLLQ
UniProt Q6UWB1, sequence (Q6UWB1 whole entry, looked up): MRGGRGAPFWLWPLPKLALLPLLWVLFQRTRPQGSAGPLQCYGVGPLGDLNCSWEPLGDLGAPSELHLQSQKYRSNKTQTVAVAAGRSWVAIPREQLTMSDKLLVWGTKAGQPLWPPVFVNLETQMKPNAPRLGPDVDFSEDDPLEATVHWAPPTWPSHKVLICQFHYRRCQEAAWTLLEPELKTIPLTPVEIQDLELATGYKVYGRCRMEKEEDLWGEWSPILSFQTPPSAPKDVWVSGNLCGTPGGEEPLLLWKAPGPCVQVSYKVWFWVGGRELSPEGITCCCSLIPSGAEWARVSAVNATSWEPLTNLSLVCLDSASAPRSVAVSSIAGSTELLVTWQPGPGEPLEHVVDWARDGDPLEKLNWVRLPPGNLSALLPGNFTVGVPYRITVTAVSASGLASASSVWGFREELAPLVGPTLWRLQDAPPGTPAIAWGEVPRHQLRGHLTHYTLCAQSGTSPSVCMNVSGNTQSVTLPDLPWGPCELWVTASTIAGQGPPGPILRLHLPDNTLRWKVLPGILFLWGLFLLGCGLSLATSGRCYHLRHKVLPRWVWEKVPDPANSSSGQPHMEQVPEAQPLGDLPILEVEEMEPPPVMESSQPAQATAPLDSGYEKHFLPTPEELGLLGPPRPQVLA
UniProt O95140, sequence (O95140 whole entry, looked up): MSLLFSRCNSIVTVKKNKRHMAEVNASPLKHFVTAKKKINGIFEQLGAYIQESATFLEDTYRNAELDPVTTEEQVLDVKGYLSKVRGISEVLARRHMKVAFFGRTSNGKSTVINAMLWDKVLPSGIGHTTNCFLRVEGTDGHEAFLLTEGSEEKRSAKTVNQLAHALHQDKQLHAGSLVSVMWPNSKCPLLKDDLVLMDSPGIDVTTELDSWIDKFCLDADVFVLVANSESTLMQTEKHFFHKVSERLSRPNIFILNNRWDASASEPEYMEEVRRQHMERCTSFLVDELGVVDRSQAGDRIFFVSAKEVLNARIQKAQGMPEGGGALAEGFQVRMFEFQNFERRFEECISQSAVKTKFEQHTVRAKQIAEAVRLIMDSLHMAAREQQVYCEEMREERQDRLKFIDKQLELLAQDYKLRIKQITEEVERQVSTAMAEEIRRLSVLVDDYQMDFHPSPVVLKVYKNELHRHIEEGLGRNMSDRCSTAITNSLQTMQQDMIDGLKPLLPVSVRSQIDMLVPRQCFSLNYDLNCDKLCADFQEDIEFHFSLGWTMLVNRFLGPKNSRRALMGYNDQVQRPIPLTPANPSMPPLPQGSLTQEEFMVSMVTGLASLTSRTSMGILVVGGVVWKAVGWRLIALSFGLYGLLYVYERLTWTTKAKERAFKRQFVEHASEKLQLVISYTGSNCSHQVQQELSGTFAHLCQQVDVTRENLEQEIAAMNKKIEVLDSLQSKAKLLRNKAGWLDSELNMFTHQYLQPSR
UniProt Q16644, sequence (Q16644 whole entry, looked up): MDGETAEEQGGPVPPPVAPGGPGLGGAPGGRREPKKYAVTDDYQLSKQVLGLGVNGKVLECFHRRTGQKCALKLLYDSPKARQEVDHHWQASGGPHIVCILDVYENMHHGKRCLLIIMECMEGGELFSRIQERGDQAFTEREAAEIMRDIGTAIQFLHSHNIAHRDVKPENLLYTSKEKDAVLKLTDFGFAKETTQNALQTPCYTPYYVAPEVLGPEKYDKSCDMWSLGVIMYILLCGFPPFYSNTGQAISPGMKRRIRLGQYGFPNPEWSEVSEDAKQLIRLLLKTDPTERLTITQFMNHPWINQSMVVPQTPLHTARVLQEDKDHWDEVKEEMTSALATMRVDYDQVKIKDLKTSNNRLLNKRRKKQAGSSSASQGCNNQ
UniProt Q14676, sequence (Q14676 whole entry, looked up): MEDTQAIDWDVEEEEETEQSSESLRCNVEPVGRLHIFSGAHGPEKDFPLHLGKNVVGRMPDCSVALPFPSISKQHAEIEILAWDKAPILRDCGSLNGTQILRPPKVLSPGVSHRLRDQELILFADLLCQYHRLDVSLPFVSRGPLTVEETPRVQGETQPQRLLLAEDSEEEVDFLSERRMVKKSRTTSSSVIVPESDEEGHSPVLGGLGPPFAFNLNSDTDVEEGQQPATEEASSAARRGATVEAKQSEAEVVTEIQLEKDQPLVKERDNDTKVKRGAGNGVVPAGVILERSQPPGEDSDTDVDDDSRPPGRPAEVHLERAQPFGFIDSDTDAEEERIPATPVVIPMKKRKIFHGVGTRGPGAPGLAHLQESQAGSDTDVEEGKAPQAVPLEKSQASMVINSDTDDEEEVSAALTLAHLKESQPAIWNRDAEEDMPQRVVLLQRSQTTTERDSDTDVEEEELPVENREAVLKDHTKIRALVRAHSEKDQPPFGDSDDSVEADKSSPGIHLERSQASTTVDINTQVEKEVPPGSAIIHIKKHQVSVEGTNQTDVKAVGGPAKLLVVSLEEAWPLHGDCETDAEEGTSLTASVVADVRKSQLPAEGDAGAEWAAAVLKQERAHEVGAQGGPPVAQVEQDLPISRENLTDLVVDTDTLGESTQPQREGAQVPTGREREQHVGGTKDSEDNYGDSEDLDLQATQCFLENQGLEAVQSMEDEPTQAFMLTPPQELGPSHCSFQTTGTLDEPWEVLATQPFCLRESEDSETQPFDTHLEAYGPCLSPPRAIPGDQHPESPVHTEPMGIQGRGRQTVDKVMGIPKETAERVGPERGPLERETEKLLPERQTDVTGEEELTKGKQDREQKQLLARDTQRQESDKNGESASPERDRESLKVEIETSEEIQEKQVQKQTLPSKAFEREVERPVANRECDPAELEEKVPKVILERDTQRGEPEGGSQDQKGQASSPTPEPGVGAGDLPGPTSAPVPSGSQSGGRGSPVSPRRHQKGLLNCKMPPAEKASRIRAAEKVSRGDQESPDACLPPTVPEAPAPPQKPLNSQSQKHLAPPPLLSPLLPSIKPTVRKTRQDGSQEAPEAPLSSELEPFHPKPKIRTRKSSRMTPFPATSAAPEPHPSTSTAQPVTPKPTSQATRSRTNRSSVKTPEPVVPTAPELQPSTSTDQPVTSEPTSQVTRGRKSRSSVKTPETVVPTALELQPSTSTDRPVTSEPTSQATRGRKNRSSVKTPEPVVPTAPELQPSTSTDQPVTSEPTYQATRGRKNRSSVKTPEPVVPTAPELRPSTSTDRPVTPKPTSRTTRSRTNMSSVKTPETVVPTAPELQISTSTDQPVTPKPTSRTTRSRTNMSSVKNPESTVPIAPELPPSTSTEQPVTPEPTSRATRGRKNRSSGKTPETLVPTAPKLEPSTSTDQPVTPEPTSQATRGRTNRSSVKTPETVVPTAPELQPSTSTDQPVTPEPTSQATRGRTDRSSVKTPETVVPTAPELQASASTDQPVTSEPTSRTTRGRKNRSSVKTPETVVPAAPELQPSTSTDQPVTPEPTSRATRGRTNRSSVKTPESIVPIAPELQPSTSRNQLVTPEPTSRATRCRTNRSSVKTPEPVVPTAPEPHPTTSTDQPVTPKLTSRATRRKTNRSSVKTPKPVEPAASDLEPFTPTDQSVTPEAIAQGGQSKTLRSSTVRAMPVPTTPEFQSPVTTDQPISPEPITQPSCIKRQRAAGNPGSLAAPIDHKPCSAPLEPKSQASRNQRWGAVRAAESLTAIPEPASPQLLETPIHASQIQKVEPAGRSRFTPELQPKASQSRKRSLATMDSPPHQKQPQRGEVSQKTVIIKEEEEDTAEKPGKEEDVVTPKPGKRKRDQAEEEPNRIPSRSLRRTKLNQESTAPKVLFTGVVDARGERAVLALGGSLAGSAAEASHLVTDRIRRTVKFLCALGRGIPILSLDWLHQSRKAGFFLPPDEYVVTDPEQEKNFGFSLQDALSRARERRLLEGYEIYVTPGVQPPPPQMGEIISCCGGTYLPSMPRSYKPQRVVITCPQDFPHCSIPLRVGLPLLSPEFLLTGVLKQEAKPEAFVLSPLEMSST
UniProt Q8NC54, sequence (Q8NC54 whole entry, looked up): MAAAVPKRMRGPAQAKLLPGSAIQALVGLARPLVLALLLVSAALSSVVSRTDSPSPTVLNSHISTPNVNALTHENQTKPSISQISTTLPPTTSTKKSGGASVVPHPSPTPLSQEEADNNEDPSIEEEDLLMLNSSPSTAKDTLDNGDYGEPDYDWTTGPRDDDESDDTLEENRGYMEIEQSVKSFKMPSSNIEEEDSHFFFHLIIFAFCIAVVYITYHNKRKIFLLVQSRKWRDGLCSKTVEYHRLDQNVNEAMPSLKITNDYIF

log2 fold change, inactive:
KMT2C isoform 3 (UniProt Q8NEZ4) 0.052
MAP3K20 (UniProt Q9NYL2) -0.007
MFN2 (UniProt O95140) -0.004
ILVBL (UniProt A1L0T0) -0.028
MFSD11 (UniProt O43934) 0.109
LUM (UniProt P51884) 0.331
MED25 isoform 3 (UniProt Q71SY5) -0.01
IL27RA (UniProt Q6UWB1) 0.112
KIF1B isoform 3 (UniProt O60333) 0.041
MIEF1 (UniProt L0R8F8) 0.023
LPIN1 isoform 7 (UniProt Q14693) -0.078
MDC1 (UniProt Q14676) -0.054
ILF2 (UniProt Q12905) -0.103
MAP4K4 isoform 3 (UniProt O95819) -0.019
MAPKAPK3 (UniProt Q16644) 0.001
MAD2L1 (UniProt Q13257) 0.064
L2HGDH (UniProt Q9H9P8) 0.039
MED17 (UniProt Q9NVC6) -0.068
KCT2 (UniProt Q8NC54) 0.022
MAPK9 (UniProt P45984) -0.069
KPNA6 (UniProt O60684) -0.021
ILF3 (UniProt Q12906) -0.086

log2 fold change, active:
KIF3A (UniProt Q9Y496) 0.491
